Experimental findings from PubChem BioAssay (NCATS) are described below.

Inconclusive results are not listed. Values without a mark were called inactive. The source made the active and inactive calls. Calls come from the whole dose curve.
% is set by controls: 0 for no effect and ±100 for the full control effect.

Sequence of Nucleoprotein (Lymphocytic choriomeningitis virus (strain Armstrong)) (P09992 whole entry, looked up): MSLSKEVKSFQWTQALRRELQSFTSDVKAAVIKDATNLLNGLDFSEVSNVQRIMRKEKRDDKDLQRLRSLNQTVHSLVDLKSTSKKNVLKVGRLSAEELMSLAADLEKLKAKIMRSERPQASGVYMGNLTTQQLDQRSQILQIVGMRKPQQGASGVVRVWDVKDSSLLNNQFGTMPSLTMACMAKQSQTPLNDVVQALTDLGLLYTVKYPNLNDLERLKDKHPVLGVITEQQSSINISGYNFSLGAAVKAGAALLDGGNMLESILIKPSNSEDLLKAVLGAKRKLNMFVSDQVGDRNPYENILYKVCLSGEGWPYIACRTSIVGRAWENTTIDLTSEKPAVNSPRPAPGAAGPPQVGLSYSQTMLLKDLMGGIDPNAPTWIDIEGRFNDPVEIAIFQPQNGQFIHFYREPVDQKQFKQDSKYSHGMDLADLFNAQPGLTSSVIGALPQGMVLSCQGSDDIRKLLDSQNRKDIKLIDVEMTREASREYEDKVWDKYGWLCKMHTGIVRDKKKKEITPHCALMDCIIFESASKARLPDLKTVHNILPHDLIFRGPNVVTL

The assay addresses Nucleoprotein (Lymphocytic choriomeningitis virus (strain Armstrong)) (UniProt P09992). Put plainly: qHTS for Inhibitors of the Functional Ribonucleoprotein Complex (vRNP) of Lymphocytic Choriomeningitis Arenaviruses (LCMV): LCMV Primary Screen - GLuc reporter signal (AID 1347086). Note: nearly all actives have a fitted effect of over 70% in size. The note with it: LCMV minigenome vRNP cell assay, Gaussia luciferase reporter; series mostly up to 57.5 µM; activity change, negative = inhibition: at the top concentration.
As to `CC(COc1ccccc1)NN` (centres undefined), the “activity change, negative = inhibition” value is -1.61%.

`COc1ccc(/C(C)=C/C(=O)O)c(OC)c1`: the “activity change, negative = inhibition” value is 18.6%.

As to `C=CCn1c(=O)n([C@@H]2O[C@H](CO)[C@@H](O)[C@H]2O)c2nc(N)[nH]c(=O)c21`, the “activity change, negative = inhibition” value is -2.11%.

For the compound `CC[N+](CC)(CCNC(=O)C(=O)NCC[N+](CC)(CC)Cc1ccccc1Cl)Cc1ccccc1Cl`, the “activity change, negative = inhibition” value was 10.3%.

As for `Cc1cc2c(cc1CC(=O)c1sccc1S(=O)(=O)Nc1onc(C)c1Cl)OCO2`, the “activity change, negative = inhibition” value was -0.234%.

For `CC1(C)O[C@@H]2C[C@H]3[C@@H]4C[C@H](F)C5=CC(=O)C=C[C@]5(C)[C@@]4(F)[C@@H](O)C[C@]3(C)[C@]2(C(=O)CO)O1`, the “activity change, negative = inhibition” value was 41.9%.

With `O=S(=O)(O)c1ccc(O)cc1`, the “activity change, negative = inhibition” value was 22.9%.

For `NCCNCCNCCNCCN`, the activity change, negative = inhibition was -1.94% [at 11.5 µM].

For `Cc1cc(NS(=O)(=O)c2ccc(N)cc2)no1`, the Potency result is “inactive”.

Regarding `CCCCOC(=O)CC(CC(=O)OCCCC)(OC(C)=O)C(=O)OCCCC`, the “activity change, negative = inhibition” value was -2.76%.

Regarding `O=C(O)[C@H](O)c1ccccc1`, the “activity change, negative = inhibition” value is 0.465%.

Consider `OC[C@H]1O[C@@H]2O[C@H]3[C@H](O)[C@@H](O)[C@@H](O[C@H]4[C@H](O)[C@@H](O)[C@@H](O[C@H]5[C@H](O)[C@@H](O)[C@@H](O[C@H]6[C@H](O)[C@@H](O)[C@@H](O[C@H]7[C@H](O)[C@@H](O)[C@@H](O[C@H]8[C@H](O)[C@@H](O)[C@@H](O[C@H]1[C@H](O)[C@H]2O)O[C@@H]8CO)O[C@@H]7CO)O[C@@H]6CO)O[C@@H]5CO)O[C@@H]4CO)O[C@@H]3CO`, for which the “activity change, negative = inhibition” value is -3.42%.

Consider `CN(C)CCN1CCN(c2cccc(Cl)c2)C1=O`, for which the “activity change, negative = inhibition” value was -0.09%.

As for `Cc1ncc(CO)c(CO)c1O`, the Potency result was “inactive”.

As for `O=C(O)CNC(=O)c1ccccc1`, the Potency entry is “inactive”.

On to `CCN(CC)S(=O)(=O)c1ccc(C(=O)O)cc1`, for which the “activity change, negative = inhibition” value is 8.94%.

With `N#CCC(=O)NN`, the “activity change, negative = inhibition” value was -5.32%.

Take `O=C(O)Cc1sc(-c2ccccc2)nc1-c1ccc(Cl)cc1`: the “activity change, negative = inhibition” value was 2.31%.

For the compound `C/C(=C(\CCO)SS/C(CCO)=C(\C)N(C=O)Cc1cnc(C)nc1N)N(C=O)Cc1cnc(C)nc1N`, the “activity change, negative = inhibition” value was 8.74%.

Consider `Cc1cc(=O)[nH]c(=S)[nH]1`, for which the “activity change, negative = inhibition” value was 4.16%.

As to `CCCC(CCC)(C(=O)OCC)C(=O)OCC`, the “activity change, negative = inhibition” value was 0.144%.

For the compound `CN(c1nccc(=O)[nH]1)C1CCN(c2nc3ccccc3n2Cc2ccc(F)cc2)CC1`, the Potency result is “inactive”.

Regarding `CN(C)CCN(Cc1ccsc1)c1ccccn1`, the “activity change, negative = inhibition” value was -0.361%.

In the case of `CCC(=O)c1c(O)cc(O)cc1O`, the “activity change, negative = inhibition” value was 1.12%.

As for `NS(=O)(=O)c1cc(Cl)c(Cl)c(S(N)(=O)=O)c1`, the “activity change, negative = inhibition” value was -0.304%.

With `CC(C)Cc1ccc(CC(=O)O)cc1`, the “activity change, negative = inhibition” value was 3.56%.

Turning to `CC(=O)c1ccc(OCC(=O)N2CCCCC2)cc1`, the “activity change, negative = inhibition” value was 18.3%.

`CN1C(C(=O)Nc2ccccn2)=C(O)c2sccc2S1(=O)=O`: the Potency result is “inactive”.

For `CC(=O)CC(c1ccc([N+](=O)[O-])cc1)c1c(O)c2ccccc2oc1=O` (centres undefined), the “activity change, negative = inhibition” value was 11.8%.

`O=c1[nH]c(=O)n([C@H]2O[C@H](CO)[C@@H](O)[C@@H]2O)cc1/C=C\Br`: the “activity change, negative = inhibition” value is 10.2%.

In the case of `O=C1CC[C@@H](C(=O)O)N1`, the “activity change, negative = inhibition” value was 22.8%.

For `CCCC(O)C(CC)CO` (centres undefined), the “activity change, negative = inhibition” value is -1.03%.

In the case of `COc1ccc(-c2cc(=O)c3c(O)cc(O[C@@H]4O[C@H](CO[C@@H]5O[C@@H](C)[C@H](O)[C@@H](O)[C@H]5O)[C@@H](O)[C@H](O)[C@H]4O)cc3o2)cc1O`, the “activity change, negative = inhibition” value is 13.5%.

Take `Cc1ccc(-c2ccccc2C#N)cc1`: the “activity change, negative = inhibition” value was -2.58%.

Consider `COC(=O)c1cc(Cl)ccc1OC`, for which the “activity change, negative = inhibition” value was 2.31%.

For `CCN1CCCC1CNC(=O)c1cc(S(=O)(=O)CC)c(N)cc1OC` (centres undefined), the Potency entry is “inactive”.

`CCOc1ccc(NC(=O)CC(C)O)cc1` (centres undefined): the “activity change, negative = inhibition” value is 31%.

With `Nc1ccc(S(=O)(=O)c2ccc(N)cc2)cc1`, the “activity change, negative = inhibition” value is 6.65%.

Take `CNCCCC12CCC(c3ccccc31)c1ccccc12`: the Potency entry was “inactive”.
